An excerpt weighted towards active compounds, which were near 3.6% of everything screened.
mHTT-CaM PPI inh – mHTT-calmodulin interaction abrogation | P42858 | AlphaScreen His-mHTT/GST-CaM binding, luminescence | inhibition, % at 15 µM | 3.6% of 190,000 active;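 further: 0% = both proteins with DMSO and 100% = one protein alone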
Pf apPOL block – Pf-apPOL DNA polymerase inhibition; 0.25% of 210,000 active; Recombinant Pf-apPOL, molecular beacon fluorescence, 1.5 h; inhibition, % at 10 µM
Starred values were filed as active, the others as inactive; nt = not tested or not shown; ! = repeats disagree. No stated cut-off is given here; in the data, active means inhibition above about 50%; inactive means the rest.

SMILES	mHTT-CaM PPI inh	Pf apPOL block
Cn1c2c(c(=O)[nH]c1=O)C(c1ccc(O)cc1)C1=C(N2)c2ccccc2C1=O (stereo not drawn)	19.0	8.7
COc1ccc(C2/C=C\CN(Cc3ccccc3)[C@@H](C)C(=O)N2Cc2ccc(F)cc2)cc1 (stereo partly drawn)	73.4*	0.9
C=CCSc1nc(-c2ccccc2)ccc1C#N	-38.3	1.1
COc1ccc(CN(CCC(c2ccc3c(c2)OCO3)c2ccccc2OC)C(C)=O)cc1 (stereo not drawn)	53.0*	1.6
CCOc1ccc(NC(=O)CCN2CCN(C3c4ccccc4-c4ccccc43)CC2)cc1	4.0	-1.2
O=S(=O)(Cc1ccc(F)cc1)NCC(O)(c1ccccc1)C(F)(F)F (stereo not drawn)	-10.6	-11.0
CCN(CC)C(=O)CC[C@H]1CC[C@]2(CCCN(Cc3ccc(Br)cc3)C2)O1	9.2	-0.2
c1cncc(CN2CCN(Cc3ccco3)CC2)c1	5.4	-1.6
CCOc1ccc(/C=C2\SC(=O)N(c3ccccc3)C2=O)cc1	-3.0	-161.0
Cc1c(-c2noc(C(=O)NCCc3ccccc3)n2)oc2ccccc12	-35.7	0.8
Cc1cccc(N2CCN(C(=O)CCC3CCCN(c4cc(NC5CC5)ncn4)C3)CC2)c1 (stereo not drawn)	49.5	-5.0
COCC(=O)Nc1nn(C)c2c1CC(C)C(=O)N2 (stereo not drawn)	-14.0	-1.4
CCOc1ccc(CNC(=O)C2Cc3ccccc3CN2S(C)(=O)=O)cc1OC (stereo not drawn)	5.0	-4.6
Cc1cc[n+](C2C(c3ccc([N+](=O)[O-])cc3)C(C#N)=C(S)NC2(O)C2CC2)cc1 (stereo not drawn)	58.0*	-1.9
Cc1ccnc(SCc2cc(=O)c(OC(=O)C(C)(C)Oc3ccc(Cl)cc3)co2)n1	99.0*	1.7
Cc1ccccc1NC(=O)C1CC(=O)N(CCc2c[nH]c3ccc(Cl)cc23)C1 (stereo not drawn)	56.1*	-1.9
CCC(=O)NC(c1ccc(Cl)cc1)c1cc(Cl)c2cccnc2c1O (stereo not drawn)	41.0	6.8
Cc1ccc(-c2nc(C3CCN(S(=O)(=O)c4ccc(Cl)cc4C)CC3)no2)cc1	3.0	-4.1
O=S(=O)(Nc1nccs1)c1ccc(N=Cc2cc(Br)ccc2O)cc1	88.0*	7.5
C=CCSc1nnc2c(n1)OC(c1ccccc1OC)Nc1ccccc1-2 (stereo not drawn)	-7.0	-5.2
CN(C)c1ccc(/C=C2/N=C(c3ccccc3)OC2=O)cc1Br	1.0	0.6
CSc1ccc(N2CC(c3nnc(NC(=O)c4ccco4)o3)CC2=O)cc1 (stereo not drawn)	65.0*	-1.6
CC(C)C(=O)NC(/C=C/c1ccccc1)c1cc([N+](=O)[O-])c2cccnc2c1O (stereo not drawn)	5.0	-3.9
N#CC1=C(N)Oc2n[nH]c(-c3ccc(Cl)cc3)c2C1c1ccc(F)cc1 (stereo not drawn)	17.0	0.1
CCN1CCN(c2ncc3c(n2)CCN(Cc2cccc(C)c2)C3)CC1	79.2*	-1.6
SMILES	mHTT-CaM PPI inh	Pf apPOL block
O=C(NCc1ccccc1Br)c1cn2c(n1)CCCC2	-3.9	-4.0
CN(C)c1nc(N2CCCC2)nc2c1CN(C(=O)C1CCCC1)CC2	-1.0	-5.1
CC(=O)c1ccc(NS(=O)(=O)c2ccc(N/C=C/C(=O)c3cccs3)cc2)cc1	2.4	59.6*
CCc1cccc(CC)c1NC(=O)Cc1ccc(OC)cc1	-4.5	-1.0
COc1ccc(NC(=O)Cc2nnc(NC(=O)Nc3ccc(F)cc3)s2)cc1	2.8	-4.6
O=C(NC1CC2CC1N(C(=O)c1ccccc1C(F)(F)F)C2)c1cccnc1 (stereo not drawn)	-0.5	-1.9
CCC(=O)Nc1nc(C)c(-c2csc(NCc3ccco3)n2)s1	15.4	-24.0
Cc1cccc(N=C2NC(=O)/C(=C\c3ccco3)S2)c1	48.0	-6.3
O=C(CC(=O)Nc1ccccc1)Nc1ccccc1	-3.9	-2.0
COc1cccc(C(C)NC(=O)C2CCN(Cc3cn(C)c4ccccc34)CC2)c1 (stereo not drawn)	2.1	-6.9
Cc1ccc(NC(=O)CSc2nnc(CNC(=O)c3ccccc3)o2)cc1Cl	8.0	2.8
CN1C(=O)C2(CCN(C(=O)C(C)(C)C)C2)c2ccccc21 (stereo not drawn)	0.2	-3.8
COc1ccc(C2C3=C(Nc4ncnn42)c2ccccc2OC3c2cccc(Cl)c2)cc1 (stereo not drawn)	41.0	-9.6
COc1cc(C=Nc2ccc(C)cc2O)ccc1O	77.0*	-4.1
CC(C)c1ccc(S(=O)(=O)N=C2C=C(Br)C(=O)c3ccccc32)cc1	40.0	-2.9
COc1ccc(CCN2C(=O)CSC2c2ccc(Cl)c(Cl)c2)cc1OC (stereo not drawn)	100.0*	4.3
COc1ccc(C2CC(C(F)(F)F)n3nc(C(=O)Nc4cc(C)ccc4O)cc3N2)cc1 (stereo not drawn)	12.0	-14.2
Cn1c(C2CCN(C(=O)c3cc(F)cc(F)c3)C2)nc2cccnc21 (stereo not drawn)	-3.0	-6.3
O=C(C1CCN(Cc2cccc(OCc3ccccc3)c2)CC1)N1CCOCC1	0.7	-4.1
O=C1OC2(CCCC2)OC(=O)C1=Cc1c[nH]c2ccccc12	7.0	-16.1
Cc1cccc(-c2noc(C3CCCN3C(=O)c3ccc(Br)cc3)n2)c1 (stereo not drawn)	25.8	-1.3
CCOc1ccccc1C1C(C#N)=C(N)Oc2cc(N(C)C)ccc21 (stereo not drawn)	61.0*	-5.0
O=C1NC(=Nc2ccccc2)S/C1=C/c1ccc(O)c(O)c1	43.0	-13.4
COc1cc2c(cc1OC)CN(C(=O)CCc1sc(C)nc1-c1cccs1)CC2	24.5	2.5
CC(=O)Nc1nc(C)c(-c2csc(Nc3ccc([N+](=O)[O-])cc3)n2)s1	32.3	-16.3
SMILES	mHTT-CaM PPI inh	Pf apPOL block
Clc1ccc(OCCN2CCOCC2)cc1	5.2	82.2*
COc1ccc(/C=C2\C=C(c3ccccc3)N(c3ccc(F)cc3)C2=O)cc1	53.0*	5.4
Cn1c2c(c(=O)[nH]c1=O)C(c1ccc(OCc3ccccc3)cc1)C1=C(N2)c2ccccc2C1=O (stereo not drawn)	86.0*	-93.5
Cn1c(=O)n(C)c2cc(/C=C3\C(=O)NN(c4ccc(Br)cc4)C3=O)ccc21	2.0	5.3
COc1ccccc1N=Cc1c(C)[nH]n(-c2ccccc2)c1=O	41.0	-5.1
COc1ccc(C2Nc3ccc(Br)cc3C3C=CCC32)cc1[N+](=O)[O-] (stereo not drawn)	86.0*	-8.7
Cc1cccc(Cc2c(C)nc(C(C)C)nc2N2CCN(S(C)(=O)=O)CC2)c1	3.4	-4.1
O=C(NCCSc1c[nH]c2ccccc12)c1ccc(Cl)cc1	8.0	-2.7
COc1ccc(OC)c(-c2cc3ccc(OC(=O)C(C)C)cc3oc2=O)c1	-2.8	-5.1
COc1ccccc1NC(=O)COc1ccc(-c2nnc(C)o2)cc1	-8.7	-7.8
COc1ccc(C)cc1NC(=O)C1C2C=CC(C2)C1C(=O)O (stereo not drawn)	1.4	-3.7
Oc1cccc(CN2CCCn3cccc3C2c2ccc(F)cc2)c1O (stereo not drawn)	98.3*	2.5
Oc1c(C=NCc2ccccc2Cl)[nH]c2ccc(Br)c(Cl)c12	72.0*	-4.4
O=[N+]([O-])c1cc([N+](=O)[O-])c2oc(-c3ccccc3)c(Br)c2c1O	96.0*	-1.0
COc1ccc(NC(=O)C2CC(=O)N(CCc3c[nH]c4ccc(Cl)cc34)C2)c(OC)c1 (stereo not drawn)	76.8*	-2.8
O=c1[nH]c2ccc(S(=O)(=O)Nc3ccccc3Br)cc2s1	-6.0	0.2
COc1ccccc1NCC(O)Cn1ccc2ccccc21 (stereo not drawn)	46.4	-2.9
CCc1ccccc1NC(=O)N1CCc2nc(-c3ccc(F)cc3)ncc2C1	3.8	-3.5
